Reference: ChEMBL document CHEMBL3988442, “University of Dundee, Small-Polar-MMV Screening Library” (2021)
In all, about 38,000 compounds went through this assay and about 1,200 (3.2%) showed an effect of 50% or more. The median lay at about -58%. The sample as a whole holds a higher share of strong results than the screen did.

tested on: Plasmodium falciparum; experiment: Calibr Malaria Delayed Death Assay SOP; format: functional, organism-based; parameters: scale not given: in the data most compounds retested in dose-response had high values; details: concentration 4.99e-06 (unit not given; other assays of the set use mol/L)

Point of comparison: `Cc1ccccc1C(=O)N1CCO[C@H]2[C@H](OCCN(C)C)CC[C@@H]21.O=C(O)C(F)(F)F`, “Percent Effect” value -35.41%. Against it:
- Cc1nc(C(C)C)sc1C(=O)NCCSc1nccn1C — lower, -107.8%
- CC(=O)Nc1ccn(Cc2ccccc2)n1 — lower, -105.1%
- CCOC(C)C(=O)N1CCCN(Cc2csc(CC)n2)CC1 (stereo not given) — lower, -48.75%
- Cc1nc(CN2CCC23CCN(Cc2ccco2)CC3)cs1 — lower, -38.18%
- CN1CCNC(=O)C12CCN(Cc1ccco1)CC2.O=C(O)C(F)(F)F.O=C(O)C(F)(F)F — higher, -34.77%
- Cc1nc(CN2CCC3(C2)CN(Cc2ccco2)C3)cs1 — higher, 1.617%
- Cc1ccc(CN2CCC3(CC2)CCN(Cc2ccco2)CC3)cc1.O=C(O)C(F)(F)F.O=C(O)C(F)(F)F — higher, 91.42%
- O=C(O)C(F)(F)F.O=C(O)C(F)(F)F.O=C(O)C(F)(F)F.c1coc(CN2CCC3(CC2)COCCN(CCN2CCCC2)C3)c1 — lower, -114.4%
- Cc1noc(C)c1CN1CC2(CCN(Cc3c[nH]cn3)CC2)CC1=O — lower, -101.4%
- CO[C@@H]1CC[C@H]2[C@H]1OCCN2Cc1ccccn1.O=C(O)C(F)(F)F.O=C(O)C(F)(F)F — lower, -69.16%
- CN(C)CCN1CCC(NC2CSCCc3ccccc32)CC1 (stereo not given) — higher, 75.4%
- CNC(=O)CN1CCC(NC2CSCCc3ccccc32)CC1 (stereo not given) — lower, -108%
- COCCCN1CCC(NC2CSCCc3ccccc32)CC1 (stereo not given) — higher, -4.969%
- Cn1ncnc1CNc1ccccc1C(=O)NC(C)(C)C — lower, -77.77%
- Cc1ccccc1CN1CCC2(CCCN2C(=O)C(C)C)CC1 — lower, -62.94%
- O=C1NC(C(=O)NCc2cccnc2Oc2ccc(F)c(F)c2)CO1 (stereo not given) — lower, -127.9%
- COc1ccc(C(=O)C2CCCN(Cc3cccc(F)c3)C2)c(OC)c1 (stereo not given) — higher, 22.79%
- COc1ccc(C(=O)C2CCCN(CCc3ccccc3)C2)c(OC)c1 (stereo not given) — higher, 71.36%
- CCN(CC1CCCN(CCc2cccc(OC)c2)C1)C(=O)CN(C)C (stereo not given) — higher, 83.05%
- CCN(CC1CCCN(CCc2cccc(OC)c2)C1)C(=O)CO (stereo not given) — higher, 28.13%
- CCN(CC1CCCN(CCc2cccc(OC)c2)C1)C(=O)CSC (stereo not given) — higher, 19.02%
- COc1ccc(C(=O)C2CCCN(Cc3ccncc3)C2)c(OC)c1 (stereo not given) — higher, -20.34%
- CCCN(CCC)C(=O)c1cnn(C)c1C — lower, -133.3%
- COc1ccccc1COCC(O)CN(C)Cc1cccc(Cl)c1 (stereo not given) — lower, -103.6%
- CCOc1cccc(CNc2ccccc2OC)c1O — lower, -50.26%
- COc1cccc(CNc2ccc(F)c(Cl)c2)c1O — lower, -125.4%
- COc1ccc(CNC(=O)c2ccc(Cl)cc2F)cc1C(=O)O — lower, -124.3%
- COc1cccc(CNCc2ccc(F)c(Cl)c2)c1O — higher, 79.38%
- COc1cccc(CNCc2cccc(Cl)c2)c1O — higher, 84.59%
- CCn1nccc1CNc1nc(N)nc2c1nc(C)n2C — higher, -33.19%
- Cn1nc(CN2CCCCC2)c2c1CN(C(=O)c1ccoc1)C2 — higher, 14.54%
- O=C(O)c1cccc(N2CCC(Oc3cccc(F)c3)CC2)n1 — lower, -36.51%
- O=C(Nc1cnc(Oc2ccccc2)nc1)C1CC1 — higher, -34.92%
- O=C(Nc1ccccc1Oc1cccc(F)c1)C1CCS(=O)(=O)C1 (stereo not given) — lower, -81.74%
- CNCc1cc(F)ccc1Oc1ccc(F)cc1 — higher, 15.63%
- CCn1cc(-c2nn3c(C(C)C)nnc3s2)c(C)n1 — lower, -104%
- CC(NC(=O)N1CCCCCC1)c1ccc(S(N)(=O)=O)cc1 (stereo not given) — lower, -106.8%
- Cc1ncsc1C(=O)NCCNc1ncccn1 — lower, -77.02%
- COCC1CN(CCOc2ccc(Cl)cc2)Cc2c1cnn2C.O=C(O)C(F)(F)F.O=C(O)C(F)(F)F (stereo not given) — higher, -4.236%
- CN(C)C1(CNc2ncc(Br)cn2)CCOCC1 — higher, 27.48%
- CSC1(CNC(=O)NC(C)c2ccc(F)cc2)CCOCC1 (stereo not given) — lower, -168.4%
- CC(NCC1(N(C)C)CCOCC1)c1ccc(S(C)(=O)=O)cc1 (stereo not given) — lower, -124.5%
- CN(C)C1(CNC(=O)c2c(O)cc(Cl)cc2Cl)CCOCC1 — lower, -157.7%
- CC(NCC1(N(C)C)CCOCC1)c1ccc(SC(F)F)cc1 (stereo not given) — higher, 51.19%
- CC(NCC1(N(C)C)CCOCC1)c1ccc(Cl)cc1 (stereo not given) — higher, 72.75%
- O=S(=O)(N1CCCC1)N(Cc1ccccc1)CC1CCCO1 (stereo not given) — lower, -64.47%
- CN(C)CCN1C[C@@H]2CN(S(=O)(=O)c3ccccc3)C[C@@H]2C1=O.O=C(O)C(F)(F)F — lower, -103%
- CCN(CC)S(=O)(=O)c1ccc(C(=O)NC(C)(C)C)cc1 — lower, -100.9%
- Cc1cc2nc(-c3ccccc3)cc(NCC3CCCOC3)n2n1 (stereo not given) — higher, 20.07%
- COCCC(=O)Nc1nc2c(OC)cc(F)cc2s1 — lower, -96.38%
- COc1ccc(CNC(C)c2ccc(Cl)c(Cl)c2)c(OC)c1OC (stereo not given) — higher, 65.05%
- COc1ccc(CNC(C)c2ccc(Cl)cc2)c(OC)c1OC (stereo not given) — higher, 80.38%
- COc1ccc(CNC(C)Cn2cccn2)c(OC)c1OC.Cl (stereo not given) — lower, -41.68%
- COc1ccc(CNC(C)c2cccc(Cl)c2)c(OC)c1OC (stereo not given) — higher, 42.06%
- CC(NCc1ccc(C(N)=O)cc1)c1ccc(Cl)c(Cl)c1.Cl (stereo not given) — higher, 4.882%
- COCCS(=O)(=O)NC(C)c1ccccc1Cl (stereo not given) — lower, -65.19%
- COc1ccc(C(C)NCc2ccc(OC)c(OC)c2OC)cc1F.Cl (stereo not given) — higher, 34.25%
- COc1ccc(CNC(C)c2ccccc2Cl)c(OC)c1OC.Cl (stereo not given) — higher, 74.88%
- COc1ccc(C(C)NCc2c[nH]nc2C)cc1OC.Cl (stereo not given) — lower, -66.18%
- Cc1ccc(CN2C[C@H](OCC3CCN(C)CC3)[C@H]3COC[C@H]32)o1 — higher, 12.64%
- Cc1nc(NC(=O)c2c(-n3cnnn3)sc3c2CCC3)sc1C — lower, -110.9%
- CCOc1ccccc1NC(=O)NCCc1ccoc1 — lower, -120.2%
- COC(=O)c1cccc(C(=O)N(C)Cc2cccc(F)c2)c1 — lower, -135.6%
- Cc1cc(CN2CCCC2)cc(Oc2ccc3c(c2)CC(CN)O3)c1 (stereo not given) — higher, 26.4%
- COc1ccc(CN2CCCC2)cc1Oc1ccc(NC(C)=O)cc1 — lower, -51.76%
- COc1ccc(CN2CCCC2)cc1Oc1ccc2c(c1)CC(CN)O2 (stereo not given) — higher, 87.78%
- COc1ccc(CN2CCCC2)cc1Oc1cccc(C#N)n1 — higher, 41.79%
- COc1cc(CN2CCCC2)ccc1Oc1ccc2c(c1)CC(CN)O2 (stereo not given) — higher, 58.6%
- COc1cc(CN2CCCC2)ccc1OC12CCCN(CC1)C2 (stereo not given) — lower, -168.7%
